# PubChem BioAssay AID588453 (National Center for Advancing Translational Sciences (NCATS), 2011)
# Screen size: about 390,000 compounds; about 4,000 (1%) were called active. A call without a number means that no potency is given here. Inconclusive results (about 4%) are left out. The sample holds actives, similar compounds and a random draw of the others, so the mix is not that of the screen. Unmarked numbers belong to inactive results. Calls come from the whole dose curve; as a rule, active = well fitted inhibition curve with a large enough effect; inconclusive = small, poorly fitted or top-dose-only effect; inactive = no such curve, though single readings can be large or run the other way.
# Target: Thioredoxin reductase 1, cytoplasmic (Rattus norvegicus) (UniProt O89049)
# Sequence (O89049 whole entry, looked up): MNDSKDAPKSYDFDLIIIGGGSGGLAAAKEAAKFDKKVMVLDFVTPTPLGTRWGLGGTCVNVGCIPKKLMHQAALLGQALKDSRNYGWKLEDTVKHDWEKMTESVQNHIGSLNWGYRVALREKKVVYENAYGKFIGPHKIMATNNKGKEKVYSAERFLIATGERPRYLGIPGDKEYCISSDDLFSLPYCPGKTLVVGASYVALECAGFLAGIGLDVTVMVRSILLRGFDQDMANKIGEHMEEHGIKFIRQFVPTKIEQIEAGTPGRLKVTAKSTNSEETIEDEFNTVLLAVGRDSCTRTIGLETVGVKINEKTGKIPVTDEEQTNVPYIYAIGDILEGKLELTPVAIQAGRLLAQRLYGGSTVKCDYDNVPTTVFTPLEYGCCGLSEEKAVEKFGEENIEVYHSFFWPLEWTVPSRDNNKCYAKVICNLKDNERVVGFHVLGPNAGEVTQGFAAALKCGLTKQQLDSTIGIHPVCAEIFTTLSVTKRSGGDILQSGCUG
# Assay: qHTS Assay for Inhibitors of Mammalian Selenoprotein Thioredoxin Reductase 1 (TrxR1): qHTS; note: nearly all actives have a fitted effect of over 65% in size
# Details: recombinant rTrxR1, NADPH fluorescence consumption, selenite substrate; series mostly up to 114 µM
# Outline: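 Rat TrxR1 (90 nM in the dispensed reagent) was pre-reduced with 400 uM NADPH for 5 min at room temperature, then incubated with compound for 15 min. After 400 uM selenite was added, NADPH fluorescence (Ex 340/Em 450 nm) was followed for 8 min.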
# Potency is the fitted concentration of half-maximal effect.
SMILES,Potency,"activity change, negative = inhibition"
Cc1ccc(-c2nc(S(=O)(=O)c3ccc(C)cc3)c(N3CCCCCC3)o2)cc1,inactive,
Cc1ccsc1CN(C(=O)c1oc2ccc(Br)cc2c1C)C1CCS(=O)(=O)C1 (centres undefined),inactive,
CC(C)(C)OC(=O)N1CCC(c2c(C(=O)Nc3ccc4c(c3)OCO4)cnn2-c2ccccc2)CC1,inactive,
CC1(C)C(=O)Nc2ccccc2N1C(=O)COC(=O)Cn1cnc2ccccc2c1=O,inactive,
COc1cc(OC)c(OC)cc1/C=C/c1nc2ccccc2c(=O)n1-c1ccc(Br)c(C)c1,inactive,
CC(C)c1ccc(S(=O)(=O)Nc2ccc(O)c(Sc3nc4ccccc4s3)c2)cc1,inactive,
COc1cc(Cl)c(C)cc1NC(=O)CCc1nc2cccnc2n1Cc1cccs1,inactive,
N#C/C(=C/c1ccc(N2CCOCC2)o1)C(=O)N1CCOCC1,50.1 µM (active),
CC(=O)/C(C)=N/O,inactive,
O=C(CSc1ccc(-c2cccs2)nn1)Nc1ccccc1F,inactive,
O=C(NCC1CC1)C1(C(F)(F)F)C/C(=C\CCO)CCCO1 (centres undefined),inactive,
Cc1ccc(-c2cc(C(=O)NN)n[nH]2)o1,inactive,
CN(C)c1ccc(/C=c2\[nH]c(=O)/c(=C/c3ccc(N(C)C)cc3)[nH]c2=O)cc1,inactive,
CCN1CCN(C(=O)C2CCN(S(=O)(=O)c3cc(Cl)ccc3Cl)CC2)CC1,inactive,
Cc1ccc(OCC(=O)c2cc(C)n(Cc3ccco3)c2C)c([N+](=O)[O-])n1,inactive,
Cc1cc(NC(=O)CCC(=O)N(CC(=O)NC2CCCC2)c2ccc(F)cc2)no1,inactive,
CC1CN(C(=O)N2CCC(C(=O)NCc3ccco3)CC2)c2cc(Cl)ccc2O1 (centres undefined),inactive,
COc1cc(C(=O)N(Cc2ccc(C(C)C)cc2)C2CCS(=O)(=O)C2)cc(OC)c1OC (centres undefined),inactive,
COc1ccccc1NC(=O)/C=C/C(N)=O,12.6 µM (active),
CS(=O)c1ccc(/C=C2\C=Cc3ccccc32)cc1 (centres undefined),inactive,
O=C1Oc2ccccc2C(=O)/C1=C/c1ccccc1O,11.2 µM (active),
Cc1cc(NC(=O)CCS(=O)(=O)c2ccc(F)cc2)no1,44.7 µM (active),
CCOC(=O)c1cc2c(=O)n3ccccc3nc2n(CC2CCCO2)c1=NC(=O)c1ccc(C(C)(C)C)cc1 (centres undefined),inactive,
COC(=O)c1sc(NC(=O)COC(=O)C2CCC2)c(C(=O)OC)c1C,inactive,
CCC(=O)Nc1cccc(-c2nc3cc(C)ccc3o2)c1,inactive,

SMILES,Potency,"activity change, negative = inhibition"
CCOc1ccccc1CNC(=O)c1cnc2c(-c3ccc(OCC)c(OCC)c3)c(C)nn2c1C,inactive,
NC(=O)C[C@@H]1NC(=O)CNC(=O)c2cc([N+](=O)[O-])cc(I)c2NCCC(C(N)=O)NC1=O (some centres undefined),,-2.64% [at 57.1 µM]
O=C(Nc1nc(-c2ccco2)c(-c2ccco2)s1)c1ccco1,28.2 µM (active),
CCCCC(CCCC)c1ccc(C=Nc2ccc(/C=C/c3ccnc4ccccc34)cc2)cc1,inactive,
CCOc1ccc(NC(=O)c2ncoc2-c2ccco2)cc1,inactive,
C=C(Br)CN1CCN(CC(=C)Br)CC1,12.6 µM (active),
Cc1ccc(NC(=O)CN2c3ccccc3S(=O)(=O)c3ccccc32)cc1F,inactive,
O=C(Nc1cccc(-c2nc3ccccc3o2)c1)c1cccc(Br)c1,inactive,
CCN1CCc2nc3sc(C(=O)Nc4ccccc4OC(F)(F)F)c(N)c3cc2C1,inactive,
CCOC(=O)c1ccc(NC(=O)c2c(NCc3cccc(OC)c3)sc3c2CCC3)cc1,inactive,
Cc1ccc(COC(=O)CN2C(=O)NC3(CCCC3)C2=O)cc1,inactive,
CCOC(=O)c1cnc2sccn2c1=O,inactive,
Cc1ccc(C2c3[nH]c4ccccc4c3CCN2C(=O)c2cccc(C)c2)cc1 (centres undefined),inactive,
COC(=O)c1c(NC(=O)CCCOc2ccccc2)sc2c1CCC(C)C2 (centres undefined),inactive,
Cc1noc(/C=C/N(C)C)c1S(=O)(=O)N1CCCC(C(=O)Nc2cccc(F)c2)C1 (centres undefined),inactive,
O=C(O)C1CC=CC2CCN(C3CCCCC3)C(=O)C21 (centres undefined),inactive,
Oc1ccc(N2CCN(C(=S)NCc3ccccc3)CC2)cc1,inactive,
CCOC(=O)Nc1ccc2c(c1)N(C(=O)CCCl)c1ccccc1[S@]2=O,50.1 µM (active),
Cc1nn(C)c2c1c(C(F)(F)F)cc(=O)n2C(C)C(=O)NCc1ccc(Cl)cc1 (centres undefined),inactive,
O=C1CN(Cc2ccccc2)S(=O)(=O)c2ccccc21,inactive,
O=c1cc(-c2ccccc2)[nH]c2nc(Cl)ccc12,inactive,
O=C(CC(n1cncn1)C(Cl)(Cl)Cl)c1ccc([N+](=O)[O-])cc1 (centres undefined),3.55 µM (active),
Cc1ccc(/C=C/C(=O)OCC(=O)NCc2ccc(Cl)cc2)o1,inactive,
O=C(Nc1ccc(Br)cc1)c1ccc(Br)c(S(=O)(=O)NCc2ccccc2)c1,inactive,
COc1ccc(-c2nc3sc(CCNS(=O)(=O)c4ccc(F)c(C)c4)c(C)n3n2)cc1,inactive,

SMILES,Potency,"activity change, negative = inhibition"
CC(C)(C)n1nnnc1C(c1ccc(Cl)cc1)N1CCSCC1 (centres undefined),inactive,
CCOc1cc2[nH]c(=S)n(Cc3ccc(C(=O)N4CCN(C)CC4)cc3)c(=O)c2cc1OCC,inactive,
CCCCC(=O)Nc1nnc(S(=O)(=O)N(C)Cc2ccco2)s1,44.7 µM (active),
COc1cccc(CNC(=O)c2ccc3c(Cl)c4c(nc3c2)CCCC4)c1,inactive,
O=[N+]([O-])c1cc(S(=O)(=O)CCCN2CCOCC2)ccc1F,11.2 µM (active),
COC(=O)c1cc(NC(=O)CCc2c(C)nc3c4c(C)cc(C)nc4nn3c2C)cc(C(=O)OC)c1,inactive,
COc1ccc(CCn2cc3c(c2-c2ccc(Br)cc2)c(=O)n(C)c(=O)n3C)cc1OC,inactive,
COc1ccc(N2C(=O)CS(=O)(=O)C23C(=O)N(Cc2ccc(C)cc2)c2ccccc23)cc1Cl (centres undefined),inactive,
O=C(CCN1CCc2ccccc2C(O)(c2ccccc2)C1)c1ccc2c(c1)OCCO2 (centres undefined),0.708 µM (active),
CCCOc1ccc(C(=O)Nc2ccc3oc(-c4cccc(Cl)c4Cl)nc3c2)cc1,inactive,
COc1ccc(S(=O)(=O)N/N=C\c2ccc(OC)c(COc3ccc(C)cc3[N+](=O)[O-])c2)cc1,inactive,
COc1ccc(-c2c3c(=O)n(C)c(=O)n(C)c3c3c(C)nc4ccccc4n23)cc1,inactive,
O=C(CSc1ccc(-c2ccco2)nn1)Nc1cccc(F)c1,25.1 µM (active),
C(=Nc1ccc(/C=C/c2ccnc3ccccc23)cc1)Nc1ccc(/C=C/c2ccnc3ccccc23)cc1,inactive,
COc1ccccc1NC(=O)N(O)C1(C#N)CCCCC1,inactive,
Cc1ccccc1-c1nc(CS(=O)(=O)CC(=O)NC(C)c2ccccc2)c(C)o1 (centres undefined),inactive,
C[C@@H](NC(=O)OC(C)(C)C)c1nnc(S(=O)(=O)Cc2ccccc2)o1,0.316 µM (active),
Fc1ccc(-c2ccc(-c3nn4c(-c5ccco5)nnc4s3)o2)cc1,35.5 µM (active),
O=C(/C=C/Sc1ncn[nH]1)c1ccc(Cl)cc1,0.447 µM (active),
Cc1cccc(C2CC(=O)Oc3c2c(=O)n(C)c2ccccc32)c1 (centres undefined),inactive,
Cc1ccc(C)c(S(=O)(=O)c2nnn3c2nc(N2CCOCC2)c2sccc23)c1,inactive,
Cc1ccc(CCNC(=O)c2ccc3c(c2)N(Cc2cc(C)ccc2C)C(=O)c2ccccc2S3=O)cc1 (centres undefined),inactive,
Cc1cc2nn(-c3ccc(Cl)cc3)nc2cc1NC(=O)C(C)C,inactive,
O=C(Nc1ccccc1C(F)(F)F)c1nc(S(=O)(=O)Cc2ccccc2F)ncc1Cl,2.82 µM (active),
Cc1nn2c3cc(N4CCOCC4)ccc3nc2c2ccccc12,inactive,

SMILES,Potency,"activity change, negative = inhibition"
COc1cc(OC)c2c(C)cc(=O)oc2c1C(CCN1CCCCC1)c1ccc(N(C)C)cc1 (centres undefined),inactive,
CCOC(=O)N1CCN(C(c2cccnc2)c2ccc3cccnc3c2O)CC1 (centres undefined),0.398 µM (active),
O=C(Nc1nsc(-c2ccccc2)n1)c1ccncc1,inactive,
NC(=O)Nc1ccc(/C=C/c2ccnc3ccccc23)cc1,inactive,
CCC(C)N(c1ccc(/C=C/c2ccnc3ccccc23)cc1)C(C)CC (centres undefined),inactive,
Nc1ccc(/C=C/c2ccnc3ccccc23)c([N+](=O)[O-])c1,inactive,
Cc1csc(NC(=S)Nc2cccc(Cl)c2)n1,14.1 µM (active),
O=[N+]([O-])c1ccc(/C=C/c2ccc3cccnc3c2)cc1,inactive,
CCc1cccc(NC(=O)c2cc(-c3ccccc3)n[nH]2)c1,inactive,
CCn1c(/C=C/c2ccc([N+](=O)[O-])o2)nc2ccccc2c1=O,3.16 µM (active),
O=[N+]([O-])c1c(NCCO)cc(Sc2nc3ccccc3s2)c2nonc12,1.12 µM (active),
O=C(CCn1nnc2ccccc21)OCC(=O)c1ccc([N+](=O)[O-])cc1,inactive,
Cc1csc[n+]1CCC1CCCCC1,inactive,
COC(=O)C(CC(=O)Nc1cc(C)ccc1C)Nc1ccccc1OC (centres undefined),inactive,
COc1ccc(C(=O)COC(=O)CNC(=O)c2cccs2)cc1Br,inactive,
Cc1ccc(C(=O)Nc2ccc3[nH]c(=O)c(=O)[nH]c3c2)cc1,inactive,
Cc1c(CCO)sc[n+]1CC(=O)c1ccc2ccccc2c1,inactive,
CSc1oc(-c2cccs2)nc1S(=O)(=O)c1ccc(Br)cc1,inactive,
O=C(NCc1ccccc1Cl)C1=Cc2cc(Br)ccc2OC1,inactive,
Cc1ccc2c(c1)N(C(=O)CCC(=O)NCc1ccccc1F)CC(C)O2 (centres undefined),inactive,
COc1ccccc1-n1c(=S)[nH]c2c(sc(=S)n2-c2ccc(C)cc2C)c1=O,inactive,
N#Cc1cccc(CN2CCC(=O)N(CCO)CC2)c1,inactive,
CCCCCCCC(=O)NC(Nc1ccccc1OC)C(Cl)(Cl)Cl (centres undefined),inactive,
O=C(/C=C/c1ccc([N+](=O)[O-])o1)NNC(=O)c1ccc(F)cc1,3.16 µM (active),
